Experimental findings from PubChem BioAssay (EPA / NIEHS) are described below.

The structures appear in SMILES notation. Active and inactive are the calls of the source. How the source made its calls: active means hit-call score of the fitted dose curve at least 0.9, where 1 is the maximum; inactive means score below 0.9.

Read-out in test [1]: Tissue plasminogen activator (tPA), PLAT (gene 5327)
Briefly: BSK_BE3C_tPA: BioMAP Diversity Plus: BE3C Assay for Tissue plasminogen activator (tPA) Biomarker Activity (AID 2283041).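 Further: tPA level quantified by ELISA one day after compound addition.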 The note with it: primary human bronchial epithelial cells; actives raise or lower the signal. The essentials: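 Using human lung primary bronchial epithelial cells, tPA was measured by ELISA 24 h after dosing; data fitted relative to DMSO.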

Read-out in test [2]: Interleukin-8 (IL8), CXCL8 (gene 3576)
Briefly: BSK_CASM3C_IL8: BioMAP Diversity Plus: CASM3C Assay for Interleukin-8 (IL8) Biomarker Activity (AID 2283042).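 Further: IL-8 protein level quantified by ELISA.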 To be noted: primary human coronary artery smooth muscle cells; actives raise or lower the signal.

Read-out in test [3]: Human Leukocyte Antigen - DR isotype (HLADR), HLA-DRA (gene 3122)
As to the kind of experiment: BSK_CASM3C_HLADR: BioMAP Diversity Plus: CASM3C Assay for Human Leukocyte Antigen - DR isotype (HLADR) Biomarker Activity (AID 2283043).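 Further: cell-surface HLA-DR protein level quantified by ELISA.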 The note with it: primary human coronary artery smooth muscle cells; actives raise or lower the signal.

Read-out in test [4]: Macrophage colony-stimulating factor (MCSF), CSF1 (gene 1435)
Briefly: BSK_CASM3C_MCSF: BioMAP Diversity Plus: CASM3C Assay for Macrophage colony-stimulating factor (MCSF) Biomarker Activity (AID 2283044).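 Further: M-CSF protein amount quantified by ELISA after 24 h exposure.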 To be noted: primary human coronary artery smooth muscle cells; actives raise or lower the signal.

Read-out in test [5]: Low-density lipoprotein receptor (LDLR), LDLR (gene 3949)
Briefly: BSK_CASM3C_LDLR: BioMAP Diversity Plus: CASM3C Assay for Low-density lipoprotein receptor (LDLR) Biomarker Activity (AID 2283045).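 Further: LDLR protein level on the cell surface quantified by ELISA.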 To be noted: primary human coronary artery smooth muscle cells; actives raise or lower the signal.

Read-out in test [6]: Monocyte Chemoattractant Protein-1 (MCP1), CCL2 (gene 6347)
As to the kind of experiment: BSK_CASM3C_MCP1: BioMAP Diversity Plus: CASM3C Assay for Monocyte Chemoattractant Protein-1 (MCP1) Biomarker Activity (AID 2283046).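 Further: MCP-1 level quantified by ELISA 24 h after dosing.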 The note with it: primary human coronary artery smooth muscle cells; actives raise or lower the signal.

Test [7] in a line: BSK_CASM3C_Proliferation: Cell Proliferation Assessment in the BioMAP Diversity Plus: CASM3C Assay (AID 2283047).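 Further: sulforhodamine B total protein stain as relative cell number at 560 nm; sub-confluent cells exposed 48 h before staining; fitted both ways against DMSO so gain or loss of cell number.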 To be noted: primary human coronary artery smooth muscle cells.
Read-out in test [8]: Monokine induced gamma interferon (MIG), CXCL9 (gene 4283)
As to the kind of experiment: BSK_CASM3C_MIG: BioMAP Diversity Plus: CASM3C Assay for Monokine induced gamma interferon (MIG) Biomarker Activity (AID 2283048).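 Further: MIG protein level measured by ELISA.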 To be noted: primary human coronary artery smooth muscle cells; actives raise or lower the signal.

Read-out in test [9]: serum amyloid A (SAA), SAA1 (gene 6288)
As to the kind of experiment: BSK_CASM3C_SAA: BioMAP Diversity Plus: CASM3C Assay for serum amyloid A (SAA) Biomarker Activity (AID 2283049).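 Further: SAA protein level quantified by ELISA.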 The note with it: primary human coronary artery smooth muscle cells; actives raise or lower the signal.

Test [10] can be described thus: BSK_CASM3C_SRB: Viability Assessment in the BioMAP Diversity Plus: CASM3C Assay (AID 2283050).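 Further: cells exposed to compound for 24 h.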 To be noted: primary human coronary artery smooth muscle cells.
Read-out in test [11]: Thrombomodulin, THBD (gene 7056)
As to the kind of experiment: BSK_CASM3C_Thrombomodulin: BioMAP Diversity Plus: CASM3C Assay for Thrombomodulin Biomarker Activity (AID 2283051).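 Further: thrombomodulin protein level measured by ELISA 24 h after dosing.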 The note with it: primary human coronary artery smooth muscle cells; actives raise or lower the signal.

Read-out in test [12]: Tissue Factor, F3 (gene 2152)
Briefly: BSK_CASM3C_TissueFactor: BioMAP Diversity Plus: CASM3C Assay for Tissue Factor Biomarker Activity (AID 2283052).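 Further: cell surface tissue factor protein level read by ELISA.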 To be noted: primary human coronary artery smooth muscle cells; actives raise or lower the signal.

Read-out in test [13]: Interferon-gamma inducible Protein 10 (IP10), CXCL10 (gene 3627)
Briefly: BSK_hDFCGF_IP10: BioMAP Diversity Plus: hDFCGF Assay for Interferon-gamma inducible Protein 10 (IP10) Biomarker Activity (AID 2283053). The note with it: primary human foreskin fibroblasts; actives raise or lower the signal. A digest of the protocol:
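Chemical-treated human skin fibroblasts (primary) were sampled at 24 h for IP-10 by ELISA. Both increases and decreases relative to DMSO were scored.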

Read-out in test [14]: Urokinase-type plasminogen activator receptor (uPAR), PLAUR (gene 5329)
Briefly: BSK_CASM3C_uPAR: BioMAP Diversity Plus: CASM3C Assay for Urokinase-type plasminogen activator receptor (uPAR) Biomarker Activity (AID 2283054).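 Further: cell-surface uPAR protein level quantified by ELISA.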 The note with it: primary human coronary artery smooth muscle cells; actives raise or lower the signal.

Read-out in test [15]: Vascular cell adhesion molecule 1 (VCAM1), VCAM1 (gene 7412)
Briefly: BSK_CASM3C_VCAM1: BioMAP Diversity Plus: CASM3C Assay for Vascular cell adhesion molecule 1 (VCAM1) Biomarker Activity (AID 2283055).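 Further: VCAM-1 protein level quantified by ELISA on the cells.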 To be noted: primary human coronary artery smooth muscle cells; actives raise or lower the signal.

Read-out in test [16]: Collagen III, COL3A1 (gene 1281)
As to the kind of experiment: BSK_hDFCGF_CollagenIII: BioMAP Diversity Plus: hDFCGF Assay for Collagen III Biomarker Activity (AID 2283056). To be noted: primary human foreskin fibroblasts; actives raise or lower the signal. The essentials: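 Human foreskin fibroblast primary cultures sampled 24 h after dosing; Collagen III quantified by ELISA. Signal fitted bidirectionally against DMSO baseline.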

Read-out in test [17]: Epidermal growth factor receptor (EGFR), EGFR (gene 1956)
Briefly: BSK_hDFCGF_EGFR: BioMAP Diversity Plus: hDFCGF Assay for Epidermal growth factor receptor (EGFR) Biomarker Activity (AID 2283057). The note with it: primary human foreskin fibroblasts; actives raise or lower the signal. A digest of the protocol:
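Cell-based multiplexed assay in primary human foreskin fibroblasts. EGFR is read by ELISA 24 h after treatment and compared with DMSO controls.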

Read-out in test [18]: Interleukin-8 (IL8), CXCL8 (gene 3576)
As to the kind of experiment: BSK_hDFCGF_IL8: BioMAP Diversity Plus: hDFCGF Assay for Interleukin-8 (IL8) Biomarker Activity (AID 2283058). To be noted: primary human foreskin fibroblasts; actives raise or lower the signal. A digest of the protocol:
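Primary human foreskin fibroblasts (hDFCGF system) dosed with chemical; IL-8 measured by ELISA 24 hours later. Bidirectional curve fitting relative to DMSO baseline; cytotoxicity tracked in parallel cultures by SRB total protein staining.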

Read-out in test [19]: Macrophage colony-stimulating factor (MCSF), CSF1 (gene 1435)
Briefly: BSK_hDFCGF_MCSF: BioMAP Diversity Plus: hDFCGF Assay for Macrophage colony-stimulating factor (MCSF) Biomarker Activity (AID 2283060). The note with it: primary human foreskin fibroblasts; actives raise or lower the signal. A digest of the protocol:
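Human foreskin fibroblast primary cultures; M-CSF measured by ELISA 24 hours after chemical dosing. Bidirectional fitting relative to DMSO, with overt cytotoxicity tracked by parallel SRB total-protein staining (0.1% SRB, 10% TCA fixation, 560 nm).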

A short description of test [20]: BSK_hDFCGF_Proliferation: Cell Proliferation Assessment in the BioMAP Diversity Plus: hDFCGF Assay (AID 2283059).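 Further: curves fitted for both rise and fall of signal versus DMSO baseline.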 To be noted: primary human foreskin fibroblasts. The essentials:
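This proliferation readout used SRB total-protein staining of human foreskin fibroblasts […], normalized to DMSO with bidirectional curve fitting.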

As a reminder, the AC50 is the midpoint of the concentration-response curve, whichever way the signal moves. For `O=C(O)c1cccc(C(=O)O)c1`, the outcome in test [1], in test [2], in [3], in [4], in test [5] and in [6] was inactive. The result in [7], in test [8], in test [9], in test [10], in [11] and in test [13] was inactive. Also, the result in test [14], in [15], in test [16], in test [17], in [18] and in test [19] was inactive. The AC50 in [12] was 0.357 µM (active).
On to `OCC(CO)(CO)CO`, for which the result in test [1], in [2], in [3], in test [4], in [5] and in test [6] was inactive. Besides, the result in test [7], in test [8], in test [9], in test [10], in [11] and in test [12] was inactive. The outcome in test [13], in test [14], in test [15], in test [16], in test [17] and in test [18] was inactive. Besides, the result in [20] and in test [19] was inactive.
Take `CCn1nc(C)c2c1C(=O)NCC(c1ccc(O)cc1)=N2`: the outcome in test [1], in test [2], in test [3], in test [5], in [6] and in test [8] was inactive. In addition, the outcome in test [9], in test [10], in test [11], in test [12], in test [13] and in test [15] was inactive. In addition, the outcome in test [16], in test [17] and in [18] was inactive. The AC50 is 2.51 µM (active) in test [4]; 10 µM (active) in [7]; 8.18 µM (active) in [14]; 11 µM (active) in test [20]; 3.97 µM (active) in [19].
As for `CCCCCCCC1CCC(=O)O1` (centres undefined), the result in [1], in test [2], in test [3], in test [4], in test [5] and in test [6] was inactive. The outcome in [7], in test [8], in test [9], in test [10], in test [11] and in test [12] was inactive. In addition, the result in test [13], in [14], in test [15], in test [16], in [17] and in test [18] was inactive. The outcome in test [20] and in test [19] was inactive.
Turning to `OC(CCl)CCl`, the outcome in test [1], in [2], in [3], in [4], in test [5] and in [6] was inactive. Moreover, the result in test [7], in [8], in [9], in test [10], in test [11] and in test [12] was inactive. The outcome in test [13], in test [14], in test [15], in [16], in test [17] and in [18] was inactive. The result in test [20] and in [19] was inactive.
Regarding `S=P(N1CC1)(N1CC1)N1CC1`, the result in test [1], in [2], in test [3], in [4], in [5] and in test [6] was inactive. Moreover, the outcome in [8], in test [9], in [10], in [11], in test [12] and in [13] was inactive. For the same molecule, the outcome in test [14], in test [15], in test [16], in [17], in [18] and in [19] was inactive. The results for the AC50 in [7] and in test [20] were 20.9 µM (active) and 18.2 µM (active), respectively.
For the molecule `CC(C)c1nnc2ccc(-c3ocnc3-c3cc(F)ccc3F)cn12`, the result in test [1], in test [4], in test [6], in [7], in [8] and in test [9] was inactive. Also, the outcome in test [10], in test [11], in [12], in [14], in [16] and in [17] was inactive. For the same molecule, the outcome in [18] and in test [19] was inactive. Besides, the concentration at half-maximal activity (AC50) in test [2] is 0.628 µM (active); in [3], 0.561 µM (active); in test [5], 0.551 µM (active); in test [13] it was 0.628 µM (active); in [15], 0.354 µM (active); in test [20], 5.62 µM (active).
